Source: PubChem BioAssay (NMMLSC)
This is a sample that favours compounds with a hit; in the whole collection about 1.2% have one here.
AGP1-GFP MLPCN: alters AGP1-GFP fluorescence in TOR pathway yeast screen; S. cerevisiae AGP1-GFP multiplex flow cytometry, 3 h; GFP as percent of DMSO wells; actives 0.02% (n = 320,000); GFP response vs DMSO, % at 10 µM;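 active means GFP response relative to DMSO above a set limit, near screen average plus 3 SD, cut at about 150% in these data; inconclusive means fewer than 70 cells counted for the yeast strain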;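 further: median GFP channel fluorescence of the gated AGP1 strain per well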
LAP4 TOR yeast: alters LAP4-GFP fluorescence in TOR pathway yeast screen; actives 0.34% (n = 320,000); GFP response vs DMSO, % at 10 µM; AID 2023; S. cerevisiae LAP4-GFP multiplex, flow cytometry GFP, 3 h; median GFP as percent of DMSO wells;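 active means GFP response vs DMSO above a set limit, about the screen mean plus 3 SD, cut at about 150% in these data; inconclusive means under 70 cell events counted for the yeast strain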
CIT2-GFP yeast: yeast TOR pathway CIT2-GFP modulation; S. cerevisiae CIT2-GFP strain, flow cytometry, 3 h; 100 means same as DMSO wells; GFP response vs DMSO, % at 10 µM; actives 0.065% (n = 320,000);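 active means GFP response relative to DMSO above a set limit, near the screen mean plus 3 SD, cut at about 150% in these data; inconclusive means Fewer than 70 cells measured for a yeast strain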;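 further: ratio of well median GFP fluorescence to mean of DMSO wells on the plate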
RPL19A-GFP yeast: yeast TOR pathway RPL19A-GFP modulation; actives 0.3% (n = 330,000); percent response vs DMSO, % at 10 µM; S. cerevisiae RPL19A-GFP strain, flow cytometry, 3 h; hits give low values; AID 2025;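 active means percent response vs DMSO below 50%; inconclusive means fewer than 70 events counted for the yeast strain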;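 further: median channel GFP fluorescence of the barcoded RPL19A-GFP strain; ratio of sample median GFP to plate DMSO average so 100% = DMSO; lower means less RPL19A-GFP as with rapamycin TOR inhibition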
DSG3 Ab inh: inhibitors of pemphigus antibody binding to human desmoglein-3. binding (percent of control), % at 10 µM. actives 0.48% (n = 310,000). DSG3-coupled beads, scFv-anti-DSG3-GFP binding, flow cytometry; hits give low values;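 active means binding more than 3 SD below its plate's average and above zero; inconclusive means below that plate limit but binding exactly zero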;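 further: hits lower antibody fragment binding to DSG3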
MEP2 TOR yeast: alters MEP2-GFP fluorescence in TOR pathway yeast screen | S. cerevisiae MEP2-GFP strain, flow cytometry GFP, 3 h; 100% = DMSO control level | GFP response vs DMSO, % at 10 µM | actives 0.51% (n = 330,000) | AID 2016;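 active means GFP response versus DMSO above a set limit, roughly screen mean plus 3 SD, cut at about 180% in these data; inconclusive means fewer than 70 cells counted for a yeast strain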;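 further: median GFP fluorescence of the barcode-gated MEP2-GFP cells per well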
* hit, by the source's call; ? = inconclusive; · = not tested or not shown; ! = not active in a repeat; [ ] = dose if it differs, or a comment.

SMILES	AGP1-GFP MLPCN	LAP4 TOR yeast	CIT2-GFP yeast	RPL19A-GFP yeast	DSG3 Ab inh	MEP2 TOR yeast
Nc1ccc(C(=O)O)c(O)c1	84	384*![may fluoresce red]	79	?	119	94
O=C(C1=C(O)C(=O)N(CCN2CCOCC2)C1c1ccc(F)cc1)c1cc2ccccc2o1 (configuration not stated)	?	70	?	16*[may fluoresce violet]	97	158
CNc1sc(C(=O)c2ccc(F)cc2)c(N)c1-c1nc2ccccc2s1	42	153*[may fluoresce violet]	?	96	94	97
COCc1nnc(NC(=O)C2CCN(C(=O)c3ccco3)CC2)s1	19	113	?	57	109	968*[may fluoresce violet]
Cc1ccc(-c2cc(C(=O)Nc3c(C)n(C)n(-c4ccccc4)c3=O)[nH]n2)c(O)c1	105	98	102	98	-21*	101
CCOc1ccc2c(c1)c(C(C)=O)c(C)n2-c1ccccc1	·	99	?	35*[may fluoresce violet]	106	628*[may fluoresce violet]
Cn1c(=O)oc2cc(S(=O)(=O)N3CCCC(C(=O)Nc4nccs4)C3)ccc21 (configuration not stated)	94	94	96	94	99	91
Cc1nnc(N2CCCC(C(=O)NCc3ccc(OC(C)C)cc3)C2)c2nn(-c3ccccc3)c(C)c12 (configuration not stated)	?	62	?	48*[may fluoresce violet]	120	253*[may fluoresce violet]
Cc1cccc(NC(=O)c2nc[nH]c2C(=O)N2CCN(c3ccccc3)CC2)c1	104	128	96	96	96	101
O=C1c2ccccc2C(=O)c2c([N+](=O)[O-])ccc(O)c21	83	154*	101	92	94	135
CC(NC(=O)COC(=O)c1ccc2c(=O)n3c(nc2c1)CCCCC3)c1ccc(F)cc1 (configuration not stated)	·	·	·	·	96	·
COc1ccccc1CNC(=O)COC(=O)c1ccc(S(=O)(=O)N2CCCCC2)cc1	101	100	103	104	81*	98
CSc1nc2ccc(S(=O)(=O)N3CCCC3)cc2s1	102	177*	73	93	92	98
N=c1c(C(=O)NC2CCCC2)cc2c(=O)n3ccccc3nc2n1C1CCCC1	?	107	?	16*[may fluoresce violet]	94	308*[may fluoresce violet]
CCOc1cc(N2CCOCC2)c(OCC)cc1NC(=O)c1[nH]c(C)c(C(C)=O)c1C	108	109	96	97	101	102
Cc1ccc(-c2csc3nc(-c4ccncc4)[nH]c(=O)c23)cc1	101	110	96	102	103	106
O=C(NCC1CCCO1)c1cccc(S(=O)(=O)Nc2ccccc2Cl)c1 (configuration not stated)	·	·	·	·	102	·
O=C1/C(=C\c2cccs2)SC(=S)N1C1CCS(=O)(=O)C1 (configuration not stated)	?	?	?	13*[may fluoresce violet]	91	?
Cc1ccc(-c2nc(CSCC(=O)N3CCN(c4ccccn4)CC3)c(C)o2)cc1	108	108	101	99	107	103
C/C(CC1CC(C)OC1=O)=N\NC(N)=S (configuration not stated)	96	94	94	97	101	97
Cc1ccc(Nc2nc(-c3sc(N)nc3C)cs2)cc1	98	94	97	101	98	98
CSc1ncc2c(n1)-c1cc(C)ccc1SC2	102	86	111	102	·	104
Cc1sc2ncn(CC(=O)NCCCN3CCC(C)CC3)c(=O)c2c1S(=O)(=O)N1CCC(C)CC1	103	98	99	103	·	103
COCCn1c(=N)c(C(=O)NCc2ccco2)cc2c(=O)n3ccccc3nc21	66	107	94	61	·	573*
CCN(c1ccccc1)S(=O)(=O)c1nnc(NC(=O)C(C)(C)C)s1	94	85	97	97	112	89
SMILES	AGP1-GFP MLPCN	LAP4 TOR yeast	CIT2-GFP yeast	RPL19A-GFP yeast	DSG3 Ab inh	MEP2 TOR yeast
CC[C@]1(C(=O)OC)[C@H]2C(=O)N(C)C(=O)[C@H]2[C@H]2CN=C(SCc3ccc(C(=O)OC)cc3)N21	·	·	·	·	109	·
COc1cc2nc(CN(C)Cc3ccc(OC)c(OC)c3OC)[nH]c(=O)c2cc1OC	90	82	83	98	100	88
COc1ccc(OC)c(CCNC(=O)CCC(=O)N2CCOc3ccc(C)cc32)c1	104	100	103	97	68*	93
C=CCNC(=O)c1c(CSc2ccc(Cl)cc2)noc1C(=O)NCc1ccccc1	84	127	73	98	95	98
CCSc1nnc(NC(=O)CSc2nnc(CNC(=O)c3ccccc3F)o2)s1	103	103	100	105	54*	102
CCOc1ccc(-c2nc(N)ncc2Oc2ccccc2Br)c(O)c1	101	98	101	98	23*	100
N#Cc1c(NC(=O)/C=C/C(=O)O)sc2c1CCN(Cc1ccccc1)C2	?	72	?	23*[may fluoresce violet]	113	367*[may fluoresce violet]
CCOc1ccc(N(CC(=O)OC)S(=O)(=O)c2ccc(OC)c(OC)c2)cc1	·	80	?	56	107	205*[may fluoresce violet]
CCCCc1cc(=O)oc2cc(C)c(CN3CCCC3)c(O)c12	97	98	94	92	89*	105
COc1ccc(-c2cc(C(F)(F)F)nc(N3CCOCC3)n2)cc1OC	99	186*	99	81	98	213*
N#C/C(=C/c1ccc(-c2ccc([N+](=O)[O-])cc2)o1)C(=O)Nc1nc(-c2cccs2)cs1	·	·	·	·	74*	·
CC(C)CNC(=O)CSc1n[nH]c(=O)n1CCc1ccccc1	94	101	98	103	93	106
CCOC(=O)N/C(N)=N/c1nc2ccccc2s1	89	168*	86	89	102	108
CC(OC(=O)c1nsc(Cl)c1Cl)C(=O)NC1CCCCC1 (configuration not stated)	94	89	99	104	106	92
O=C(O)CSc1ncnc2sc(-c3ccccc3)cc12	104	103	111	111	110	108
CCc1cc(=O)oc2c(CN3CCN(C)CC3)c(O)c(Cl)cc12	?	84	?	44*[may fluoresce violet]	104	302*[may fluoresce violet]
S=c1[nH]c2ccc(Cc3ccc4[nH]c(=S)[nH]c4c3)cc2[nH]1	97	95	97	100	97	102
Cc1ccc(-n2ncc3c2CC(C)(C)CC3NC(=O)CCn2cncn2)cc1 (configuration not stated)	100	84	93	109	111	108
Cc1cc(C(=O)COc2ccc(Br)cc2F)c(C)n1CC1CCCO1 (configuration not stated)	·	·	·	·	97	·
COCOCCn1cc(CN2CCS(=O)(=O)N(Cc3ccc(-c4ccc(F)cc4)cc3)C(CC(C)C)C2=O)nn1 (configuration not stated)	·	·	·	·	106	·
O=C(Cc1ccc(S(=O)(=O)N2CCOCC2)s1)N1CCN(c2cccc(C(F)(F)F)c2)CC1	98	80	115	111	110	102
